Columns and labels:
Settings in all cases: concentration: 1 μM, replicates: in singlicate; n = 1
ULK3 = system: ULK3
VEGFR2 = system: T1, VEGFR2
T1 construct: gene KDR

VPS34 = system: T2, VPS34
T2 construct: gene PIK3C3

VRK2 = system: VRK2
WEE1 = system: WEE1
WEE2 = system: WEE2
WNK1 = system: WNK1
WNK2 = system: WNK2
WNK3 = system: WNK3
WNK4 = system: WNK4
YANK1 = system: T3, YANK1
T3 construct: gene STK32A

YANK2 = system: T4, YANK2
T4 construct: gene STK32B

YANK3 = system: T5, YANK3
T5 construct: gene STK32C

YES = system: T6, YES
T6 construct: gene YES1

YSK1 = system: T7, YSK1
T7 construct: gene STK25

YSK4 = system: T8, YSK4
T8 construct: gene MAP3K19

ZAK = system: ZAK
ZAP70 = system: ZAP70
p38-alpha = system: T9, p38-alpha
T9 construct: gene MAPK14

p38-beta = system: T10, p38-beta
T10 construct: gene MAPK11
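Also: KINOMEscan kinase panel screen.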

SMILES | %Inh (ULK3) | %Inh (VEGFR2) | %Inh (VPS34) | %Inh (VRK2) | %Inh (WEE1) | %Inh (WEE2) | %Inh (WNK1) | %Inh (WNK2) | %Inh (WNK3) | %Inh (WNK4) | %Inh (YANK1) | %Inh (YANK2) | %Inh (YANK3) | %Inh (YES) | %Inh (YSK1) | %Inh (YSK4) | %Inh (ZAK) | %Inh (ZAP70) | %Inh (p38-alpha) | %Inh (p38-beta)
O=C(Nc1n[nH]c2nc(-c3ccccc3)c(Cl)cc12)C1CC1 [SB-734909] | 0% | 15% | 0% | 0% | 0% | 0% | 1% | 0% | 7% | 0% | 17% | 0% | 0% | 0% | 0% | 85% | 14% | 10% | 24% | 39%
CN(C)c1cc(-c2ccc3c(N)n[nH]c3c2)nc(N)n1 [GSK2219329] | 9% | 3% | 0% | 0% | 3% | 1% | 3% | 0% | 15% | 32% | 7% | 0% | 0% | 1% | 12% | 16% | 92.5% | 0% | 0% | 0%
C[C@@H]1CC[C@H](C(=O)NC2CCCCC2)CN1c1cc(-c2ccc3c(N)n[nH]c3c2)nc(N)n1 [GSK2291363] | 11% | 8% | 31% | 0% | 34% | 26% | 16% | 4% | 21% | 0% | 6% | 3% | 26% | 21% | 24% | 27% | 9% | 0% | 36% | 0%
COc1cc2ncn(-c3cc(OCc4ccncc4Br)c(C(N)=O)s3)c2cc1OC [GW854278] | 36% | 31% | 58% | 24% | 0% | 18% | 19% | 35% | 64% | 0% | 0% | 0% | 0% | 0% | 0% | 61% | 15% | 0% | 4% | 0%
COc1ccc(-n2cnc3c(N)ncnc32)cc1 [SKF-97236] | 10% | 0% | 27% | 0% | 0% | 0% | 11% | 19% | 0% | 0% | 0% | 10% | 0% | 0% | 0% | 34% | 15% | 0% | 0% | 21%
Cn1c(=O)c(F)c(Nc2ccc(I)cc2F)c2c(=O)n(OC[C@H](O)CO)cnc21 | 13% | 0% | 0% | 0% | 29% | 4% | 0% | 0% | 0% | 11% | 0% | 10% | 0% | 0% | 0% | 0% | 19% | 0% | 13% | 11%
CCC(=O)c1c(-c2ccccc2)c2cc(Cl)ccc2c(=O)n1Cc1cc(S(C)(=O)=O)n(CC(F)F)n1 | 0% | 0% | 0% | 0% | 0% | 0% | 0% | 0% | 0% | 0% | 0% | 8% | 0% | 0% | 0% | 0% | 0% | 11% | 10% | 2%
COc1ccc(-c2cc3c(C)nc(N)nc3n([C@H]3CC[C@H](OCCO)CC3)c2=O)cn1 | 3% | 0% | 0% | 0% | 0% | 0% | 0% | 0% | 0% | 0% | 14% | 0% | 0% | 0% | 0% | 0% | 1% | 0% | 0% | 0%
CCn1c(-c2nonc2N)nc2ccccc21 [SB-693162/GW549034] | 20% | 40% | 2% | 0% | 0% | 0% | 0% | 39% | 0% | 6% | 46% | 0% | 0% | 0% | 0% | 87% | 0% | 0% | 23% | 1%
CC(C)(C)c1ccc(C(=O)Nc2cn3cc(-c4ccccc4)ccc3n2)cc1 | 12% | 0% | 0% | 1% | 6% | 0% | 0% | 0% | 0% | 16% | 0% | 0% | 0% | 2% | 0% | 21% | 14% | 0% | 0% | 11%
FC(F)(F)c1ccc(-c2ncn(CCCN3CCOCC3)c2-c2ccncc2)cc1 [SB-217780] | 4% | 14% | 13% | 42% | 48% | 34% | 20% | 0% | 15% | 0% | 17% | 1% | 7% | 3% | 0% | 10% | 17% | 12% | 25% | 5%
COc1cc2nccc(Nc3ccc(OCc4ccc(NC(C)=O)cc4)cc3)c2cc1OC.Cl [GW440135] | 13% | 96.2% | 0% | 35% | 29% | 12% | 2% | 16% | 39% | 0% | 0% | 4% | 0% | 11% | 0% | 0% | 10% | 16% | 18% | 0%
COc1ccc(CNC(=O)NC2CCN(c3ccnc(Nc4ccc(F)cc4)n3)C2)cc1 (stereo not drawn) [GSK1379706] | 0% | 9% | 33% | 33% | 10% | 9% | 0% | 30% | 49% | 50% | 12% | 0% | 0% | 0% | 25% | 0% | 0% | 20% | 44% | 0%
Cl.c1ccc(Cn2cnc3cc(Nc4ncnc5ccccc45)ccc32)cc1 [GW272142] | 5% | 0% | 0% | 0% | 4% | 12% | 2% | 21% | 35% | 44% | 0% | 0% | 18% | 7% | 0% | 29% | 0% | 21% | 0% | 0%
Cc1c(Cn2c(C)nn3c(=O)cc(N4CCO[C@H](C)C4)nc23)cccc1C(F)(F)F [GSK2373690] | 21% | 0% | 59% | 0% | 5% | 5% | 11% | 4% | 20% | 0% | 11% | 18% | 8% | 10% | 6% | 33% | 9% | 0% | 0% | 0%
COc1cc(Nc2nccc(N3CCC(NC(=O)C(C)c4ccc(Cl)cc4)C3)n2)cc(OC)c1OC (stereo not drawn) [GSK1379757] | 42% | 0% | 0% | 0% | 30% | 0% | 9% | 0% | 15% | 10% | 0% | 0% | 0% | 5% | 6% | 29% | 0% | 0% | 10% | 0%
Nc1nc(-c2ccccc2F)c(-c2ccnc3ccccc23)s1 [GW560459] | 4% | 0% | 0% | 37% | 0% | 0% | 11% | 7% | 35% | 48% | 39% | 8% | 0% | 0% | 13% | 13% | 17% | 13% | 99.8% | 0%
COc1ccc(-c2coc3ccc(-c4nnc(SCc5cccc(C#N)c5)o4)cc23)cc1 | 81% | 10% | 0% | 0% | 0% | 8% | 0% | 0% | 0% | 3% | 21% | 12% | 11% | 0% | 0% | 0% | 23% | 0% | 5% | 11%
Cc1ccc(Oc2ccc(Nc3ncnc4cc[nH]c34)cc2C)cn1 | 22% | 15% | 20% | 0% | 0% | 0% | 0% | 0% | 10% | 0% | 5% | 22% | 11% | 3% | 0% | 14% | 5% | 0% | 5% | 28%
O=C1NC(=O)C(c2ccccc2)=C1Nc1cccc(O)c1 [SB-390534] | 26% | 7% | 19% | 0% | 0% | 1% | 0% | 0% | 0% | 9% | 0% | 0% | 0% | 0% | 8% | 0% | 8% | 0% | 1% | 3%
CN1C(=O)C(Nc2ccccc2)=C(c2ccccc2)C1=O [SB-300079] | 7% | 0% | 30% | 19% | 51% | 1% | 0% | 0% | 33% | 26% | 0% | 2% | 0% | 0% | 3% | 8% | 0% | 23% | 0% | 10%
